Results published in the supplement of paper PMC8699584.
Several values for one entry are separate records, joined by “and”; a condition that tells them apart may be missing. Equal values may be shown once. Where a name gives a salt, the structure may show the parent alone. ± gives the standard deviation of the averaged measurements.

Columns and labels:
[1] = test system: Molm13; experiment: cell viability relative to DMSO control (bortezomib = 0%); higher = less growth inhibition; settings: 10 nM; 72 h
How it was run: (§1)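 FLT3-ITD+ acute myeloid leukemia cells were dispensed onto a library of 679 approved and investigational compounds in 384-well plates, at 1000 cells per well in 50 µL and a single 10 nM dose, for 72 h. The screen was run in duplicate. Cell viability was read by CellTiter-Glo luminescence on an EnVision reader. Values were converted to percentages by per-plate linear regression between DMSO-treated cells (100%) and positive-control-treated cells (0%).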

[2] = test system: Mv4-11; experiment: as above; settings: 10 nM; 72 h
How it was run: as §1

Structure (SMILES)	cell viability [1]	cell viability [2]
Cc1ccc(F)c(NC(=O)Nc2ccc(-c3cccc4[nH]nc(N)c34)cc2)c1	72.2 ± 9.9%	97.7 ± 10%
Cc1ccc(C(=O)N(CCCN)[C@@H](c2oc3cc(Cl)ccc3c(=O)c2Cc2ccccc2)C(C)C)cc1	2.68 ± 8.6%	-0.7 ± 5.9%
Nc1ncnc2c1c(-c1cccc(OCc3ccccc3)c1)cn2C1CC(CN2CCC2)C1 (configuration not stated) [NVP-AEW541 (hydrochloride)]	110 ± 11%	90.7 ± 25%
O=C1c2cccc(O)c2C(=O)c2c(O)cccc21 [Antrapurol]	112 ± 7.6%	109 ± 3.2%
Cc1cccc(-c2[nH]c(C(C)(C)C)nc2-c2ccc3c(c2)OCO3)n1	118 ± 26%	107 ± 20%
CN(C)Cc1cccc(N=C(c2ccccc2)c2c(O)[nH]c3cc(C(=O)N(C)C)ccc23)c1	108 ± 4.4%	111 ± 12%
Brc1c(Br)c(Br)c2n[nH]nc2c1Br	113 ± 13%	97.11 ± 0.32%
OCCn1cc(-c2cnc3nnn(Cc4ccc5ncccc5c4)c3n2)cn1	120 ± 24%	112 ± 8.7%
Cn1cc(C2=C(c3cccc(N)c3)C(=O)NC2=O)c2ccccc21	114.2 ± 0.55%	113 ± 3.2%
CC(C)c1cnc(NC(=O)Cc2ccccc2)s1	92.8 ± 37%	98.7 ± 9.3%
Cc1[nH]c(/C=C2\C(=O)Nc3ccc(S(=O)(=O)N(C)c4cccc(Cl)c4)cc32)c(C)c1C(=O)N1CCN(C)CC1	104 ± 22%	107 ± 13%
CC(C)NCC(O)c1ccc(O)c(O)c1 (configuration not stated) [Isoprenaline hydrochloride]	114 ± 3.4%	101 ± 17%
C[C@H](Nc1ncnc2nc[nH]c12)c1cc2cccc(Cl)c2c(=O)n1-c1ccccc1 [Duvelisib (IPI-145, INK1197)]	111 ± 14%	111 ± 15%
Nc1ccn([C@@H]2O[C@H](CO)[C@@H](O)C2(F)F)c(=O)n1 [Gemcitabine]	-0.99 ± 5.6%	-5.76 ± 18%
Cc1ccc(C(=O)Nc2ccc(CN3CCN(C)CC3)c(C(F)(F)F)c2)cc1C#Cc1cnc2[nH]ncc2c1 [GZD824 Dimesylate]	4.07 ± 5.9%	-9.27 ± 10%
CC(C)c1cnn2c(NCc3ccccc3)cc(NCCCCCCN)nc12	105 ± 20%	84 ± 18%
Cc1ccc(-c2csc3ncnc(SCCC(=O)O)c23)cc1	108 ± 3.3%	117 ± 10%
Cc1ncc(-c2ccnc(Nc3ccc(S(C)(=O)=O)cc3)n2)n1C(C)C	102 ± 14%	122 ± 13%
COc1cc2ncc(-c3ccccc3)nc2cc1OC	101 ± 4.1%	113 ± 9.7%
CC(CCc1ccccn1)(CCc1ccccn1)C(=O)c1ccccc1	112 ± 14%	109 ± 12%
COc1cc(OC2CCN(C)CC2)ccc1Nc1ncc2c(n1)n(C1CCCC1)c(=O)n2C	107 ± 7.8%	104.1 ± 0.45%
FC(F)(F)c1ccc(/C=C/c2nc(COc3ccc(CCCCn4ccnn4)cc3)co2)cc1 [Mubritinib (TAK 165)]	107 ± 9%	104 ± 7.6%
Cc1[nH]c(/C=C2\C(=O)Nc3ccccc32)c(C)c1CCC(=O)O [TSU-68 (SU6668, Orantinib)]	93.8 ± 2.3%	122 ± 14%
CSc1cccc(Nc2ncc3cc(-c4c(Cl)cccc4Cl)c(=O)n(C)c3n2)c1	92.8 ± 10%	101 ± 7.8%
CO[C@@H](C(=O)N1Cc2[nH]nc(NC(=O)c3ccc(N4CCN(C)CC4)cc3)c2C1)c1ccccc1	95.2 ± 34%	100 ± 3.8%
Cc1ccc(NC(=O)c2ccc(CN3CCN(C)CC3)cc2)cc1Nc1nc(-c2cccnc2)cs1 [Masitinib (AB1010)]	98.2 ± 12%	116 ± 26%

Structure (SMILES)	cell viability [1]	cell viability [2]
CCCCNc1ncc(C(=O)NCc2ccc(-n3ccnc3)cc2)c(NC2CCC(O)CC2)n1 (configuration not stated)	103 ± 5.1%	115.2 ± 0.28%
COc1ccc2cc1Oc1ccc(cc1)C[C@H]1c3cc(c(OC)cc3CCN1C)Oc1c(O)c(OC)cc3c1[C@H](C2)N(C)CC3 [(+)-Fangchinoline]	116 ± 13%	114 ± 1.3%
Oc1cccc(-c2nc(N3CCOCC3)c3sccc3n2)c1 [PI3-Kinase ? Inhibitor 2]	108.6 ± 0.5%	120 ± 22%
CCN(CC)CCCCNc1ncc2cc(-c3cc(OC)cc(OC)c3)c(NC(=O)NC(C)(C)C)nc2n1	114% and 117%	113% and 119%
COc1cc2ncn(-c3cc(OCc4ccccc4S(C)(=O)=O)c(C#N)s3)c2cc1OC	83.4 ± 8.5%	104 ± 5.9%
CS(=O)(=O)CCNCc1ccc(-c2ccc3ncnc(Nc4ccc(OCc5cccc(F)c5)c(Cl)c4)c3c2)o1 [Lapatinib]	96.5 ± 5.9%	103.5 ± 0.39%
COc1cc(Nc2ncc3c(n2)-c2ccc(Cl)cc2C(c2c(F)cccc2OC)=NC3)ccc1C(=O)O [MLN8237(Alisertib)]	99.5 ± 6.3%	114 ± 4.2%
C=CC(=O)Nc1cc(Nc2nccc(-c3c[nH]c4ccccc34)n2)c(OC)cc1N(C)CCN(C)C	104 ± 7.9%	121 ± 6.1%
N#CC(=Cc1cc(Cl)cc(Cl)c1)c1cccnc1	116 ± 8.1%	108 ± 7.3%
Cc1cc2sc(NC(=O)Cc3ccccc3)nc2cc1Cl	116 ± 19%	119 ± 4.2%
Cc1ccc(C(=O)N(CCCN)[C@@H](c2nc3cc(Cl)ccc3c(=O)n2Cc2ccccc2)C(C)C)cc1	2.83 ± 14%	6.27 ± 10%
Cc1cccc(CC(=O)N2CCc3c2ccc(-c2cn(C)c4ncnc(N)c24)c3F)n1	114 ± 3.6%	119 ± 22%
O=C(c1ccc(/C=C/c2n[nH]c3ccccc23)cc1)N1CCNCC1	104 ± 4.2%	92.9 ± 17%
Nc1ncnc2n[nH]c(Nc3ccc(F)cc3)c12	102 ± 11%	105 ± 3.4%
CCN1CCN(Cc2ccc(-c3cc4c(N[C@H](C)c5ccccc5)ncnc4[nH]3)cc2)CC1	100 ± 17%	109 ± 18%
Cn1ncc(Cl)c1-c1cc(C(=O)N[C@H](CN)Cc2cccc(F)c2)sc1Cl [Afuresertib]	111 ± 4.8%	113 ± 2.5%
N#Cc1c(-c2ccccc2)cc(-c2cc(Br)ccc2O)[nH]c1=O	125 ± 30%	114 ± 9.7%
Nc1ncnc2c1c(I)cn2[C@@H]1O[C@H](CO)[C@@H](O)[C@H]1O [5-Iodotubercidin]	92.65 ± 0.91%	87.1 ± 4.9%
O=C(NC(CO)c1ccc(F)c(Cl)c1)c1cc(-c2[nH]ncc2-c2cccc(Cl)c2)c[nH]1 (configuration not stated)	116 ± 16%	110 ± 7.8%
Cn1cc(/C=C2\C(=O)Nc3cccnc32)c2ccccc21	104 ± 17%	107 ± 3.6%
CCC[C@H](NC(=O)/C(C#N)=C/c1cccc(Br)n1)c1ccccc1	132 ± 32%	115 ± 11%
Cc1oncc1C(=O)Nc1ccc(C(F)(F)F)cc1 [Leflunomide]	91.3 ± 23%	118 ± 29%
Cn1c(=O)n(-c2ccc(C(C)(C)C#N)cc2)c2c3cc(-c4cnc5ccccc5c4)ccc3ncc21 [BEZ235 (NVP-BEZ235, Dactolisib)]	113 ± 7.9%	102 ± 6.4%
Cc1c(CN2CCN(S(C)(=O)=O)CC2)sc2c(N3CCOCC3)nc(-c3cnc(N)nc3)nc12	106 ± 16%	107 ± 9.6%
CCCC(CCC)C(=O)O [Valproic Acid (sodium salt)]	100 ± 10%	104 ± 10%
CN1CCN(CCOc2cc(OC3CCOCC3)c3c(Nc4c(Cl)ccc5c4OCO5)ncnc3c2)CC1 [Saracatinib (AZD0530)]	98.2 ± 3.5%	106 ± 6.2%

Structure (SMILES)	cell viability [1]	cell viability [2]
COc1cc(-c2cc(-c3cccc(O)c3)cnc2N)cc(OC)c1OC	99.8 ± 14%	106 ± 6.8%
COc1ccc(C=C(C#N)c2cccnc2)cc1OC	100 ± 14%	103 ± 0.99%
Cn1cc(-c2cnn3c(N)c(Br)c([C@@H]4CCCNC4)nc23)cn1	92.5 ± 4.6%	104 ± 4.8%
CNC(=O)c1cc(Oc2ccc(NC(=O)c3cccc(C(F)(F)F)c3)cc2)ccn1	96.3 ± 16%	103 ± 4.9%
COc1cc2nccc(Oc3ccc(NC(=O)C4(C(=O)Nc5ccc(F)cc5)CC4)cc3)c2cc1OC	29.6 ± 16%	44.5 ± 3.8%
COc1ccc(-c2cc(=O)c3c(O)cc(O)cc3o2)cc1O [Diosmetin]	93.4 ± 11%	96.8 ± 6.3%
COc1cc(N2CCOCC2)ccc1Nc1ncc(F)c(Nc2ccccc2NS(C)(=O)=O)n1	98.1 ± 5.6%	111 ± 4.2%
CCN1CCN(Cc2ccc(Nc3ncc(F)c(-c4cc(F)c5nc(C)n(C(C)C)c5c4)n3)nc2)CC1	105% and 98.2%	102% and 112%
Oc1ccc(Nc2nc(-c3ccc(Cl)cc3)cs2)cc1 [Sphingosine Kinase Inhibitor 2]	101 ± 17%	108 ± 7.4%
O=C1NC(=O)/C(=C/c2ccc3nccc(-c4ccncc4)c3c2)S1	106% and 113%	103% and 115%
Nc1ncnc2c1c(-c1cnc3[nH]ccc3c1)nn2C1CCCC1	118 ± 2.6%	125 ± 14%
CC(C)(C)[Si](C)(C)Oc1ccc2oc(=O)c3c(c2c1)CCCN3	108 ± 12%	108 ± 14%
NCC(=O)Nc1ccc(-n2nc(C(F)(F)F)cc2-c2ccc3c(ccc4ccccc43)c2)cc1	114 ± 8.5%	101 ± 12%
O=C1NCCSc2c1sc1ccc(O)cc21	92.9 ± 24%	103 ± 14%
CCN(CC)CC(=O)Nc1c(C)cccc1C [Lidocaine Hydrochloride hydrate]	111 ± 18%	113 ± 8.3%
O=C(Nc1nc2cccc(-c3ccc(CN4CCS(=O)(=O)CC4)cc3)n2n1)C1CC1 [Filgotinib (GLPG0634)]	86.4 ± 6%	107.7 ± 0.87%
O=C1NC(=O)/C(=C/c2ccc3c(c2)OC(F)(F)O3)S1	102 ± 18%	104 ± 34%
CNc1nc(Nc2cnn([C@H]3CCN(C4COC4)C[C@@H]3F)c2Cl)ncc1C(F)(F)F	99.6 ± 15%	106 ± 2.4%
O=C1Cc2c([nH]c3ccc(Br)cc23)-c2ccccc2N1 [KenPaullone]	91.6 ± 2.8%	95.2 ± 16%
Cc1ccc(C(=O)Nc2ccc(CN3CCN(C)CC3)c(C(F)(F)F)c2)cc1C#Cc1cnc2cccnn12	6.99 ± 13%	3.31 ± 4.5%
CN(C)CCCn1cc(C2=C(c3c[nH]c4ccccc34)C(=O)NC2=O)c2ccccc21 [Bisindolylmaleimide I]	94.6 ± 15%	67.1 ± 44%
COc1cc2ncnc(Nc3ccc(O)c(Br)c3)c2cc1OC	95.4 ± 24%	112 ± 14%
C=CC(=O)Nc1cc2c(Nc3ccc(F)c(Cl)c3)ncnc2cc1OCCCN1CCOCC1 [Canertinib dihydrochloride]	101 ± 3.2%	111 ± 6.1%
CC[C@@H]1C(=O)N(C)c2cnc(Nc3ccc(C(=O)NC4CCN(C)CC4)cc3OC)nc2N1C1CCCC1	64.7 ± 9.6%	96.8 ± 16%
